PubChem BioAssay
A number with no mark means an inactive call. The source made the active and inactive calls. Cut-off read from the data, not from the text of the source: active = fold change permeability below about 0.7 or above about 1.3; inactive = in between.

Assay: compounds altering in vitro BBB leakiness – cell-based, FITC-avidin fluorescence, HTS, primary screen (AID 1963498); note: test concentration not given here
Details: brain endothelial barrier, actives lie on both sides

| Structure (SMILES) | fold change permeability |
| --- | --- |
| O=C(CCNNC(=O)c1ccncc1)NCc1ccccc1 | 0.8 |
| CN[C@H](CC(=O)O)C(=O)O | 0.8 |
| N[C@@H](Cn1ccc(=O)c(O)c1)C(=O)O | 1.8 (active) |
| Cc1ccc(C(=O)Nc2ccc(S(=O)(=O)O)c3cc(S(=O)(=O)O)cc(S(=O)(=O)O)c23)cc1NC(=O)c1cccc(NC(=O)Nc2cccc(C(=O)Nc3cc(C(=O)Nc4ccc(S(=O)(=O)O)c5cc(S(=O)(=O)O)cc(S(=O)(=O)O)c45)ccc3C)c2)c1 | 1.3 (active) |
| O=C(OCCN1CCOCC1)C1(c2ccccc2)CCCCC1 | 1 |
| O=c1[nH]c2cc(Cl)ccc2c(O)c1-c1cccc(Oc2ccccc2)c1 | 1.4 (active) |
| O=C(O)c1cccc(-c2ccc(-c3cn(C(=O)N4CCCCC4Cc4ccccc4)nn3)cc2)c1 (stereo not drawn) | 1 |
| CCN(Cc1ccncc1)C(=O)C(CO)c1ccccc1 (stereo not drawn) | 1.6 (active) |
| NS(=O)(=O)c1cc2c(cc1Cl)NC(C1CC3C=CC1C3)NS2(=O)=O (stereo not drawn) | 1.3 (active) |
| CCN(CC)C(=O)c1ccc(O)c(OC)c1 | 0.8 |
| NC(=O)N1c2ccccc2C=Cc2ccccc21 | 1.1 |
| CC(=O)[C@]1(O)Cc2c(O)c3c(c(O)c2[C@@H](O[C@H]2C[C@H](N)[C@H](O)[C@H](C)O2)C1)C(=O)c1ccccc1C3=O | 3.4 (active) |
| CN1Cc2c(N)cccc2C(c2ccccc2)C1 (stereo not drawn) | 1 |
| O=c1onc2cnc3ccccc3n12 | 1.1 |
| CN(C)CCC=C1c2ccccc2C=Cc2ccccc21 | 1.1 |
| CO[C@H]1O[C@@H]2O[C@@]3(C)CC[C@H]4[C@H](C)CC[C@@H]([C@H]1C)[C@@]24OO3 | 0.8 |
| Nc1nc(N)c2nc(CNc3ccc(C(=O)N[C@@H](CCC(=O)O)C(=O)O)cc3)cnc2n1 | 0.9 |
| CCN(C)C(=O)C1(CCOc2ccccc2)CCN(Cc2ccc(O)c(Cl)c2)CC1 | 1 |
| CN[C@H](CC(C)C)C(=O)N[C@H]1C(=O)N[C@@H](CC(N)=O)C(=O)N[C@H]2C(=O)N[C@H]3C(=O)N[C@H](C(=O)N[C@H](C(=O)O)c4cc(O)cc(O)c4-c4cc3ccc4O)[C@H](O)c3ccc(c(Cl)c3)Oc3cc2cc(c3O[C@@H]2O[C@H](CO)[C@@H](O)[C@H](O)[C@H]2O[C@H]2C[C@](C)(N)[C@H](O)[C@H](C)O2)Oc2ccc(cc2Cl)[C@H]1O | 1.6 (active) |

| Structure (SMILES) | fold change permeability |
| --- | --- |
| S=C(S)N1CCCC1 | 1 |
| CC(Nc1nc(N2CCNCC2)nc2ccccc12)c1ccccc1 (stereo not drawn) | 2.4 (active) |
| N#Cc1ccc(-c2csc(NN=C3CCCC3)n2)cc1 | 1.7 (active) |
| Cc1ccc(C(=O)Nc2cnc(N3CCC(C(N)=O)(N4CCCCC4)CC3)c(C(=O)O)c2)cc1 | 1 |
| CN(C)CCCN1c2ccccc2Sc2ccc(Cl)cc21 | 1.1 |
| N[C@@H](Cc1ccc(O)c(I)c1)C(=O)O | 1.9 (active) |
| N=c1ccn2c(n1)O[C@H]1[C@H](O)[C@@H](CO)O[C@H]12 | 1.1 |
| O=C(O)c1cc(=O)c2c(Cl)cc(Cl)cc2[nH]1 | 1.1 |
| CC(=O)/C=C1\C(=O)N(C)c2ccccc21 | 1.2 |
| N[C@@H](CS(=O)O)C(=O)O | 1 |
| C=C1C[C@@]23CC[C@H]4[C@@](C)(CCC[C@@]4(C)C(=O)O[C@@H]4O[C@H](CO)[C@@H](O)[C@H](O)[C@H]4O)[C@@H]2CC[C@]1(O[C@@H]1O[C@H](CO)[C@@H](O)[C@H](O)[C@H]1O[C@@H]1O[C@H](CO)[C@@H](O)[C@H](O)[C@H]1O)C3 | 1.7 (active) |
| COc1cccc(OC)c1-c1cc(C(=O)NC2(C(=O)O)C3CC4CC(C3)CC2C4)nn1-c1ccc(C(=O)N(C)CCCN(C)C)cc1C(C)C (stereo not drawn) | 0.9 |
| Cc1cccc(/C=C/c2ccccc2)n1 | 1.2 |
| COc1ccc(-c2cc3ncc(C)n3c(Nc3ncccc3C(N)=O)n2)cc1OC | 1.6 (active) |
| CCO/C([O-])=N/c1c[n+](N2CCOCC2)no1 | 0.8 |
| COc1ccccc1-c1cc(Nc2cccc(CS(N)(=O)=O)c2)ncn1 | 0.9 |
| CCOC(=O)COc1ccc2c(c1)C[C@@H](NC[C@H](O)c1cccc(Cl)c1)CC2 | 1.1 |
| O=[N+]([O-])c1cccc2cn[nH]c12 | 1 |
| O=C(NCCN1CCOCC1)c1ccc(Cl)cc1 | 0.8 |
